Most compounds without a hit are left out; they make up all but 1.8% or so of the library.
TrxR1 inh-1 = qHTS Assay for Inhibitors of Mammalian Selenoprotein Thioredoxin Reductase 1 (TrxR1): qHTS; Thioredoxin reductase 1, cytoplasmic (Rattus norvegicus), O89049; recombinant rTrxR1, NADPH fluorescence consumption, selenite substrate; Potency, µM (titrated, usually from 114 µM), without a hit: top-dose activity change, negative = inhibition, hits mostly inhibitors; 1% of 390,000 active; AID 588453, 2011; also: potency is read from the fitted curve at half-maximal effect; % is scaled to controls: 0 for no effect and ±100 for the full control effect; nearly all actives have a fitted effect of over 65% in size
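Rat TrxR1 (90 nM in the dispensed reagent) was pre-reduced with 400 uM NADPH for 5 min at room temperature, then incubated with compound for 15 min. After 400 uM selenite was added, NADPH fluorescence (Ex 340/Em 450 nm) was followed for 8 min.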
VDR inhibitor = Inhibitors of the vitamin D receptor (VDR): qHTS. VDR-SRC2-3 peptide fluorescence polarization, 2 h. Potency, µM, inactives show max response, negative = inhibition, actives largely listed as inhibitors. 0.93% of 400,000 active. AID 504847, 2011; also: potency is read from the fitted curve at half-maximal effect; % is scaled to controls: 0 for no effect and ±100 for the full control effect
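Fluorescence polarization assay of small-molecule disruption of VDR binding to coregulator peptide SRC2-3. Compounds and controls pin-transferred, then read after 2 h incubation at ambient room temperature.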
GCN5L2 inh = qHTS Assay for Inhibitors of GCN5L2; GCN5L2 HAT assay, ThioGlo1 CoA-SH fluorescence; Potency, µM (titrated, usually from 58.9 µM), for inactives: top-dose activity change, negative = inhibition, usual class: inhibitors; 0.21% of 390,000 active; AID 504327, 2011; also: potency is read from the fitted curve at half-maximal effect; % is scaled to controls: 0 for no effect and ±100 for the full control effect
Target sequence (Q92830 whole entry, looked up): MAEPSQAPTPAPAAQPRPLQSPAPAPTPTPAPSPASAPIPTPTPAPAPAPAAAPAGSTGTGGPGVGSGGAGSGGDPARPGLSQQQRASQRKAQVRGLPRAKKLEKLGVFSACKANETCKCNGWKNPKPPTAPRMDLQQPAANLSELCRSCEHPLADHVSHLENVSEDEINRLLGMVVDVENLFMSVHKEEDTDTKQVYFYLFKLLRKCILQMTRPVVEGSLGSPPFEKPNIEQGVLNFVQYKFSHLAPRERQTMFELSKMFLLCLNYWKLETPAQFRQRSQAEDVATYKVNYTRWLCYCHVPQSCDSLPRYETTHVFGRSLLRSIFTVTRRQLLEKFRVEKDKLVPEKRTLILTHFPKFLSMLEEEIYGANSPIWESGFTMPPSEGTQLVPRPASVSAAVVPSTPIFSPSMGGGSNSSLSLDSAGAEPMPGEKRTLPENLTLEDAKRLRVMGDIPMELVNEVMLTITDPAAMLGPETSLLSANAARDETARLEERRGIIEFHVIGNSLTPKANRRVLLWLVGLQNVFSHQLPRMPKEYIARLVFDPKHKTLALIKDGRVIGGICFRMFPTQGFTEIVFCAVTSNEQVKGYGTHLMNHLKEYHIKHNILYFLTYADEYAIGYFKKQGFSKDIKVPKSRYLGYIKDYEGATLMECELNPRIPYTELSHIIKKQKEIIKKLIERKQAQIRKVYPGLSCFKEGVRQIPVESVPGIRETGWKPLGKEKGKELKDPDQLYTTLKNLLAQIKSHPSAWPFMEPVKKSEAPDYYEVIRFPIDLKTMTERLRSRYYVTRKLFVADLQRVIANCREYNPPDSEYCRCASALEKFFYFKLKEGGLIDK
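Fluorescence readout, Ex340nm/Em540nm: ThioGlo1 (50uM final) reacts with free CoA thiol released as 20nM GCN5L2 acetylates H3(1-25) peptide (75uM) using acetyl-CoA (70uM). Compound and enzyme sat 15 min beforehand; 20 min room-temperature reaction.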
TrxR1 substrate = qHTS Assay for Substrates of Mammalian Selenoprotein Thioredoxin Reductase 1 (TrxR1): qHTS; Potency, µM (top dose mostly 114 µM), inactives show at the top dose activity change, negative = substrate turnover; 0.01% of 390,000 active; purified TrxR1 substrate turnover, NADPH consumption readout; AID 588456, 2011; Thioredoxin reductase 1, cytoplasmic (Rattus norvegicus), O89049; also: potency is read from the fitted curve at half-maximal effect; % is scaled to controls: 0 for no effect and ±100 for the full control effect; nearly all actives have a fitted effect of over 50% in size
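Rat TrxR1, dispensed at 90 nM, was prereduced with 400 uM NADPH (final) for 5 min at ~22 deg C, then incubated with compound 15 min before 400 uM selenite. A first-read NADPH fluorescence drop versus no-compound background flagged substrates.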
VDR inh confirm = qHTS for Inhibitors of the vitamin D receptor (VDR): Hit Validation in Primary Screen | VDR-coactivator inhibition assay, qHTS confirmation | 89% of 840 active | shares compounds with VDR inhibitor | AID 602199, 2012 | Potency, µM, actives largely listed as inhibitors; also: potency is read from the fitted curve at half-maximal effect
VDR FP = qHTS for Inhibitors of the vitamin D receptor (VDR): Hit Validation using a Fluorescein Assay; shares compounds with VDR inhibitor; VDR-coactivator binding, fluorescein fluorescence polarization; Potency, µM (top dose mostly 57.1 µM), inactives show at the top dose activity change, negative = inhibition, hits mostly inhibitors; 48% of 840 active; AID 602200, 2012; also: potency is read from the fitted curve at half-maximal effect
VDR bla = qHTS for Inhibitors of the vitamin D receptor (VDR): Hit Validation using a Beta-Lactamase Assay | shares compounds with VDR inhibitor | VDR beta-lactamase reporter cells, FRET ratio; cells co-treated with VDR agonist LG190178 | Potency, µM (titrated, usually from 46.1 µM), for inactives: top-dose activity change, negative = inhibition, usual class: inhibitors | 23% of 840 active | AID 602202, 2012; also: potency is read from the fitted curve at half-maximal effect; % is scaled to controls: 0 for no effect and ±100 for the full control effect
VDR viability = qHTS for Inhibitors of the vitamin D receptor (VDR): Hit Validation using a Cytotoxicity Assay. shares compounds with VDR inhibitor. cytotoxicity counter-screen, cell viability, qHTS. Potency, µM (series often up to 48.3 µM), for the others: at the highest dose activity change, negative = cytotoxicity, hits mostly cytotoxic. 18% of 840 active. AID 602204, 2012;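 also: potency is read from the fitted curve at half-maximal effect; plate controls were DMSO for no effect and high-concentration cycloheximide for full effect; nearly all actives have a fitted effect of over 75% in size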
GR inh = qHTS Assay for Inhibitors of Mammalian Selenoprotein Thioredoxin Reductase 1 (TrxR1): Counterassay in Glutathione Reductase (GR) | shares compounds with TrxR1 inh-1 | purified GR, DTNB reduction absorbance 405 nm kinetic | activity change, negative = inhibition, % at 57.1 µM | 55 tested, under 10 active
TrxR1 inh-2 = qHTS Assay for Inhibitors of Mammalian Selenoprotein Thioredoxin Reductase 1 (TrxR1): Hit Validation in Primary Screen; shares compounds with TrxR1 inh-1; recombinant TrxR1, NADPH fluorescence consumption, selenite substrate; Potency, µM, hits mostly inhibitors; 50% of 55 active; AID 652023, 2013
TrxR1 insulin = qHTS Assay for Inhibitors of Mammalian Selenoprotein Thioredoxin Reductase 1 (TrxR1): Insulin MOA Assay; 20% of 55 active; shares compounds with TrxR1 inh-1; AID 652037, 2013; Potency, µM; TrxR1 Trx-coupled insulin reduction, NADPH absorbance 340 nm;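 active = compounds with a measured potency under 100 micromolar; inconclusive = filed, but no rule given; inactive = potency at or above that, or unmeasurable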
TrxR1 inh-3 = qHTS Assay for Inhibitors of Mammalian Selenoprotein Thioredoxin Reductase 1 (TrxR1): DTNB Assay. shares compounds with TrxR1 inh-1. purified TrxR1, DTNB reduction, A412. Potency, µM. 90% of 55 active;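 active = a half-inhibiting concentration could be measured and was below 100 µM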
An asterisk follows results filed as active; ? = inconclusive; nt = no result given; [ ] = remark or other dose. Unless noted, calls follow the shape of the dose curve; as a rule, active = well fitted curve in the direction sought with a large enough effect; inconclusive = small, poorly fitted or top-dose-only effect, or another doubt; inactive = no such curve, though single readings can be large; an effect the other way counts as inactive or inconclusive.

SMILES | TrxR1 inh-1 | VDR inhibitor | GCN5L2 inh | TrxR1 substrate | VDR inh confirm | VDR FP | VDR bla | VDR viability | others
F/C(COc1ccc2c(c1)[nH]c1ccccc12)=C1/CN2CCC1CC2 | nt | 17% | -11% | nt | nt | nt | nt | nt
N#CC1c2ccccc2-n2nncc2CN1Cc1cc(Cl)cc(Cl)c1 (stereo not given) | ? | 20µM* | nt | 1% | 3.4* | 2.8µM* | 10µM* | 4.1µM*
COc1ccc(C(=O)/C=C2/C(=O)Nc3ccccc32)c(OC)c1 | -75% | 35µM* | -15% | 15%[57.1 µM] | 21* | ? | ? | 13µM*
C[C@@H]1OC(=O)[C@H]2C[C@H]3CCCC[C@@H]3[C@@H](/C=C/[C@H]3CCC[C@H](C)N3C)[C@@H]12 | nt | -10% | 3% | nt | nt | nt | nt | nt
COc1cc(OC)c(/C=C2\C(=O)Nc3ccccc32)c(OC)c1 | -6% | -10% | -26% | -12% | nt | nt | nt | nt
NC1=C([N+](=O)[O-])C(c2ccc3c(c2)OCO3)c2c(c3ccccc3oc2=O)O1 (stereo not given) | -8% | -5% | -10% | -9% | nt | nt | nt | nt
CN1C2CCC1/C(=C/c1ccccn1)C(=O)/C2=C\c1ccccn1 | ? | 28µM* | -6% | 5%[57.1 µM] | 2.7* | ? | 2.1µM* | 21µM*
COC(=O)C[C@]1(C(=O)OC)CN(C#N)N(c2ccc(Cl)cc2)C12c1ccccc1-c1ccccc12 | -25%[11.4 µM] | 20µM* | -10% | 4%[11.4 µM] | ? | 6.3µM* | 3.7µM* | 2.9µM*
COc1ccc(OC)c(N2C(=O)NC(=O)/C(=C\c3ccc([N+](=O)[O-])s3)C2=O)c1 | ? | ? | ? | -9%[57.1 µM] | nt | nt | nt | nt
COc1ccc([N+](=O)[O-])c(S(=O)(=O)c2ccc(Cl)cc2)n1 | 0.5µM* | 32µM* | -12% | -8% | 3* | ? | 7.3µM* | ? | GR inh=-20;TrxR1 inh-2=0.13*;TrxR1 insulin=26µM*;TrxR1 inh-3=0.041µM*
Cc1nc2ccccc2c(=O)n1-c1cc([N+](=O)[O-])cc([N+](=O)[O-])c1 | 14% | 2% | -1% | 2% | nt | nt | nt | nt
CCCCOc1ccc(C(=O)NCCc2csc(-c3ccc(OC)cc3)n2)cc1 | 28%[57.1 µM] | -6% | -9% | 3%[57.1 µM] | nt | nt | nt | nt
NC(Cn1ccc(=O)[nH]c1=O)C(=O)O (stereo not given) | 4% | nt | nt | nt | nt | nt | nt | nt
CCOc1ccc(/C=C2/C(=O)NC(=O)N(CCc3ccc(F)cc3)C2=O)cc1 | 28µM* | 79µM* | -23% | 1% | ? | 18µM* | 17% | ?
O=C(O)CCn1cc(C=C2C(=O)NC(=S)NC2=O)c(-c2cccc(Cl)c2)n1 | ? | 25µM* | -15% | 4%[57.1 µM] | 11* | ? | 14% | 1%
CCOc1ccc(CCNC(=O)c2cc3c(-c4ccc(OC)c(OC)c4)nn(C)c3s2)cc1OCC | 75% | -4% | -23% | 99% | nt | nt | nt | nt
CCOc1ccc(N2C(=O)NC(=O)/C(=C\c3ccccc3[N+](=O)[O-])C2=O)cc1 | 8.9µM* | 32µM* | -5% | 1% | 9.5* | ? | 9% | -11%
CCC12CN3CC(CC)(CN(C1)C3c1ccccn1)C2=O (stereo not given) | 19% | 12% | 3% | 5% | nt | nt | nt | nt
CN1C(=O)N(C)C(=O)C2(Sc3ccccc3C2=O)C1=O | 28µM* | 35µM* | 0% | 3% | 3.4* | 3.5µM* | 31% | -7%
O=C(O)c1ccccc1-c1ccc(C=C2C(=O)N(c3ccccc3)C(=S)N(c3ccccc3)C2=O)o1 | 8.9µM* | 16µM* | ? | 1% | 3.8* | ? | 24% | 4%
COC(=O)COc1ccc(/C=C2\C(=O)NC(=S)N(c3ccc(C)cc3)C2=O)cc1OC | 4µM* | 25µM* | -13% | 0% | 6.7* | ? | 15% | 26%
CCOC(=O)COc1ccc(/C=C2\C(=O)NC(=S)N(c3ccc(OC)cc3)C2=O)cc1OC | 3.2µM* | 45µM* | -5% | -1% | 24* | 14µM* | 22% | 15%
CCN1C[C@]2(C)CC[C@H](OC)[C@@]34[C@H]1C1(OCO[C@@]15C[C@H](OC)C1C[C@]3(O)C5[C@H]1OC)[C@@H](O)[C@H]24 | nt | 6% | nt | nt | nt | nt | nt | nt
CCCCCC[C@H]1C(=O)O[C@H](C)[C@H](NC(=O)c2cccc(NC=O)c2O)C(=O)O[C@@H](C)[C@H]1OC(=O)CC(C)C | nt | 1% | ? | nt | nt | nt | nt | nt
Nc1nc(Sc2ccc([N+](=O)[O-])c3nonc23)c2[nH]cnc2n1 | 1.3µM* | 14µM* | nt | -32% | 3.4* | ? | ? | 11µM*

High-throughput results (PubChem BioAssay)
